# Data reported in PubChem BioAssay AID602362 (National Center for Advancing Translational Sciences (NCATS), 2012).
# The other results are listed elsewhere or left out. Inconclusive results are not listed. The source made the active and inactive calls. Calls follow the shape of the dose curve; as a rule, active = well fitted inhibition curve with a large enough effect; inconclusive = small, poorly fitted or top-dose-only effect; inactive = no such curve, though single readings can be large or run the other way.
# Target: 4'-phosphopantetheinyl transferase Sfp (Bacillus subtilis (strain 168)) (UniProt P39135)
# Experiment: qHTS Assay for Inhibitors of Bacillus subtilis Sfp phosphopantetheinyl transferase (PPTase): Gel Based Assay
# Settings: purified Sfp PPTase, gel-based product detection
# Source text: The covalent attachment of a phosphopantetheinyl (4'-PP) arm to a variety of synthases and other proteins is a key posttranslational protein modification. The 4'-PP is installed on the proteins post-translationally from coenzyme A (CoA) on a conserved serine residue by action of phosphopantetheinyl transferase (PPTase) enzymes. Phosphopantetheinylation is essential for synthase activity, and removal of the PPTase gene precludes natural product synthesis in microorganisms, or in the case of fatty acid biosynthesis, renders the organism unviable. PPTase enzymes belong to a distinct structural superfamily. Within bacteria, these enzymes are grouped into two classes based upon primary structure, the AcpS-Type and Sfp-Type PPTases. […]
# In search of small molecule Sfp-PPTase inhibitors, a fluorescence quenching assay was developed for detection of Bacillus subtilis Sfp-PPTase enzymatic activity in a miniaturized high-throughput format. […]
# In this assay, compounds were evaluated by monitoring of fluorescence transfer to whole carrier protein substrates via polyacrylamide gel electrophoresis. […]
# The SDS-PAGE based assay detects the direct incorporation of a fluorescent label into a carrier protein substrate. […] The images are analysed by fluorescent densometry using the ImageJ software package available from the NIH.
row,Compound,Potency
1,COc1ccnc(NC(=S)N2CCN(c3ncc(C(F)(F)F)cc3Cl)CC2)c1,2140 nM (active)
2,Cc1cc(C)nc(NC(=S)N2CCN(c3ccc(Cl)cc3C(F)(F)F)CC2)c1,1070 nM (active)
